Screening data from PubChem.
SMN2 splice enh: enhancers of SMN2 splice variant expression; HEK293 SMN2-luciferase splicing reporter, luminescence, 30-36 h; Potency, µM (titrated, usually from 46.1 µM), inactives show at the highest dose activity change, positive = activation, most hits filed as activators; actives 2.8% (n = 210,000); AID 1458; also: % of control where 0% means no effect; nearly all actives have a fitted effect of over 55% in size
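HEK293 cells carry an SMN2 minigene-luciferase reporter in which exon 7 inclusion puts luciferase in frame. Cells were seeded at 2000 cells/well, attached for 10-12 hours, then exposed to compounds for 30-36 hours at 37C before ONE-Glo luminescence.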
FLuc modulator: inhibits or activates purified firefly luciferase, miR-21 counter-screen; P08659; purified FLuc, Km substrates, luminescence inhibition; AID 588342; actives 6.9% (n = 360,000); Potency, µM (highest dose often 57.5 µM), inactives show at the highest dose activity change, negative = inhibition, actives largely listed as inhibitors;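 also: plate controls were vehicle for no effect and reference inhibitor for full effect; nearly all actives have a fitted effect of over 55% in size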
Target sequence (P08659 whole entry, looked up): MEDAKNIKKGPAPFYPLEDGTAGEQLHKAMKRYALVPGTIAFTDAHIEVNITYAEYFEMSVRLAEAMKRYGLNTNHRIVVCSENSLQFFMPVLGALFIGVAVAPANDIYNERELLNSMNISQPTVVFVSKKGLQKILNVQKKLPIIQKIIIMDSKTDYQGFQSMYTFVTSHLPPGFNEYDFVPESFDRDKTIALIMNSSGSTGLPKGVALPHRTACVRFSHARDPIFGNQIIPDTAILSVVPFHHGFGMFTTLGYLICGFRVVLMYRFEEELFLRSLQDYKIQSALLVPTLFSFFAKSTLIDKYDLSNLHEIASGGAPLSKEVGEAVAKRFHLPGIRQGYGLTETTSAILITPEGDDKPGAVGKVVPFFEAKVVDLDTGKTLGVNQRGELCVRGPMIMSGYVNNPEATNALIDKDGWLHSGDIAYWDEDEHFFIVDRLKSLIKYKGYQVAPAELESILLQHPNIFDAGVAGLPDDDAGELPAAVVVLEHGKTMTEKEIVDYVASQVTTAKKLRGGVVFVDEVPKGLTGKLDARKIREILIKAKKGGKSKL
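Purified P. pyralis luciferase (10nM final) with 10uM D-luciferin and 10uM ATP (Km levels) in 50mM Tris acetate pH 7.5, 10mM Mg acetate, 0.01% Tween-20, 0.05% BSA; qHTS 6-point titration, ~60 µM downward; luminescence read.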
Rab9 prom act: activators of Rab9 promoter; actives 2.8% (n = 320,000); Huh7 Rab9 promoter-luciferase reporter, luminescence, 24 h; Potency, µM (series often up to 9.22 µM), for the others: top-dose activation, negative = inhibition, actives largely listed as activators; also: % of control where 0% means no effect; nearly all actives have a fitted effect of over 60% in size
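Huh7 reporter line, Rab9 promoter upstream of luciferase. Compound exposure 24 h at 37 °C in reduced-serum medium with 10% FBS. Read-out: luminescence.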
ELG1 genotox: genotoxicity induction in ELG1-luciferase HEK293T cells; HEK293T ELG1-luciferase reporter, luminescence, 16 h; Potency, µM (titrated, usually from 46 µM), for inactives: top-dose activity change, positive = activation, hits mostly activators; actives 1.3% (n = 330,000); AID 504466; also: % of control where 0% means no effect; nearly all actives have a fitted effect of over 60% in size
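After overnight (16 hr) compound treatment at 37 °C, ELG1-luciferase HEK293T cells were lysed with ONE-Glo; luminescence quantified 30 min later at room temperature.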
NPC1 promoter act: NPC1 promoter activation; Huh7 NPC1 promoter luciferase reporter, 24 h; Potency, µM (highest dose often 9.22 µM), for the others: top-dose activation, usual class: activators; actives 2.4% (n = 320,000); AID 485313; also: % of control where 0% means no effect; nearly all actives have a fitted effect of over 60% in size
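Luminescence from an NPC1 promoter-driven luciferase reporter in stably transfected Huh7 cells was measured after 24 h compound treatment at 37 °C, followed by 10 min ambient incubation with luciferase detection reagent.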
An asterisk follows results filed as active; ? = inconclusive; nt = no result shown; [ ] = remark or other dose. This is a sample that favours compounds with a hit; in the whole collection about 7.4% have one here. Calls follow the shape of the dose curve; as a rule, active = well fitted curve in the direction sought with a large enough effect; inconclusive = small, poorly fitted or top-dose-only effect, or another doubt; inactive = no such curve, though single readings can be large; an effect the other way counts as inactive or inconclusive. Potency is read from the fitted curve at half-maximal effect.

SMILES | SMN2 splice enh | FLuc modulator | Rab9 prom act | ELG1 genotox | NPC1 promoter act
CCn1nnc2cc(C(=O)NCCc3ccccc3F)ccc21 | nt | 1.07µM* | 0.398µM* | ? | 0.316µM*
Cc1ccc(OCC(=O)Nc2c(Cl)ccc3nsnc23)cc1C | 7.4% | 1.9% | nt | nt | nt
O=c1oc2ccccc2c2c1C1O[C@](c3ccsc3)(Cc3ccccc31)O2 | nt | -3.8%[11.5 µM] | -1.0%[1.84 µM] | nt | -0.3%[1.84 µM]
COc1cccc(N=Nc2c(N)[nH]n3c(=O)cc(-c4ccccc4)nc23)c1 | -86.2% | 10.7µM* | 2.9% | -7.7% | -1.4%
c1ccc(CSCc2cn3ccccc3n2)cc1 | 15.8µM* | 16.9µM* | 1.12µM* | ? | 2.82µM*
Clc1ccc(-n2ncc3c(NCc4ccco4)ncnc32)cc1 | -18.8% | 6.01µM* | 2.51µM* | -7.3% | ?
Cc1ccc2nc3ccc(N4CCCC4)nn3c(=O)c2c1 | 15.8µM* | 10.7µM* | 1.58µM* | ? | 2.24µM*
COc1cc(/C=C2\N=C(c3ccccc3)OC2=O)ccc1OC(C)=O | nt | 15.1µM* | 2.1% | -0.4% | 23.4%
COc1ccc(-c2cc3ccccc3oc2=O)cc1NC(=O)c1ccc(Br)o1 | 3.16µM* | 2.1% | ? | ? | ?
COc1ccc(C)cc1NC(=O)Nc1cccc(OCc2cc(=O)n3ccc(C)cc3n2)c1 | nt | 2.69µM* | nt | nt | nt
O=C(CC1CCCCC1)NCCOc1ccccc1 | 8.2% | -10.9% | 1.1% | 6.4% | 11.4%
CC1=C(/C=C/C(C)=C/C=C/C(C)=C\CO)C(C)(C)CCC1 | -1.7% | nt | nt | nt | nt
CS(=O)(=O)c1ccc(C(O)C(CO)NC(=O)C(Cl)Cl)cc1 (stereo not drawn) | -21.9% | nt | nt | nt | nt
COc1ccc(-c2c(C(F)(F)F)[nH]n3c(=O)cc(-c4ccccc4)nc23)cc1 | nt | 19µM* | 1.5% | -8.4% | -2.1%
O=C1C(=O)c2ccccc2C(O)=C1C(CCc1ccccc1)C1=C(O)c2ccccc2C(=O)C1=O | -11.7%[9.22 µM] | nt | nt | nt | nt
COC(=O)c1nnc(SC)nc1C(=O)OC | -0.3% | nt | nt | nt | nt
CCn1nc(C(=O)Nc2ccc(S(=O)(=O)Nc3ncccn3)cc2)c2ccccc2c1=O | 32.4% | -7.2% | 2.3% | 10.3% | 1.3%
COc1ccc(N2CCN(C(=O)c3cn(C4CCCCC4)c(=O)c4c3c3ccccc3n4C)CC2)cc1 | -0.3% | -0.8% | nt | nt | nt
CC(C)CC(=O)Nc1ccc(-c2nc3ccccc3c(=O)o2)cc1 | 7.6% | 1.69µM* | 0.6% | 19.4% | 3.4%
N/C(=N\OC(=O)c1ccc(Cl)c(Cl)c1)c1cccnc1 | -3.4% | 8.49µM* | 10.1% | 11.1% | 13.0%
COc1ccc(-n2c(=O)c3c4c(sc3n(Cc3ccc(F)cc3)c2=O)CN(C(C)=O)CC4)c(OC)c1 | -1.2% | -5.4% | nt | nt | nt
CCCn1c(/C=C/c2ccccc2)nc2ccccc21 | 11.2µM* | 3.01µM* | 1.78µM* | ? | 1.78µM*
COc1cc(NC(=O)C2CCCN(S(=O)(=O)c3ccc4c(c3)oc(=O)n4C)C2)c(C(=O)O)cc1OC (stereo not drawn) | -19.2% | ? | nt | nt | nt
COc1cccc(C(=O)N/N=C/C(Br)=C/c2ccccc2)c1 | 22.7% | 10.7µM* | 13.3% | 17.7% | 1.2%
O=C(NNC(=O)c1ccc([N+](=O)[O-])cc1)c1ccncc1 | -5.5% | -15.4% | -2.6% | -1.5% | -0.4%
SMILES | SMN2 splice enh | FLuc modulator | Rab9 prom act | ELG1 genotox | NPC1 promoter act
COc1ccc(OC)c(C2CC(=O)Nc3c2c(=O)[nH]c2nc4ccccc4n32)c1 (stereo not drawn) | -9.3% | -4.4% | nt | nt | nt
CC(C)Oc1ccc(C(=O)NC(=S)Nc2ccc(Cl)c(C(=O)O)c2)cc1 | nt | 16.9µM* | ? | ? | ?
N/C(=N\O)c1ccc(N2CCN(c3ncccc3C(F)(F)F)CC2)nc1 | nt | 12µM* | 2.51µM* | ? | 2.24µM*
O=C(c1ccco1)N1CCN(C(=O)c2cn(-c3ccccc3)nc2-c2ccccc2)CC1 | nt | 6.01µM* | 2.8% | 5.5% | 14.4%
Cc1nn(-c2ccccc2)c(N)c1N=O | nt | 5.2% | -2.7% | 7.1% | -3.7%
CC(C)COc1ccc(C(=O)Nc2ccccc2[N+](=O)[O-])cc1 | 15.8µM* | ? | ? | ? | ?
CCOc1cc(-c2ccc(OC(=O)c3ccc(OC)cc3)c(OC)c2)cc(=O)c2c(C)oc(C)c12 | -10.0% | -10.8% | nt | nt | nt
CCOC(=O)C1=C(C)N(c2ccc(C)cc2)C(=O)/C1=C\c1ccc(O)c(OC)c1 | nt | -11.3% | -7.8% | 2.5% | -13.2%
COC(=O)c1ccc(NC(=O)C2CCN(c3ncnc4c3nc3n4CCCCC3)CC2)cc1 | nt | -16.7% | nt | nt | nt
N/C(=N\O)c1ccc(NC(=O)c2ccc(Br)o2)cc1 | 18.5% | 16.9µM* | ? | 23.1µM* | ?
